Legend:
Experiment in all cases: PBM; 200 nM protein, PBS
Settings in all cases: dsDNA, one strand shown
[1] = biological target: HESX1 (Homo sapiens, UniProt Q9UBX0 95-180, R165K)
[2] = biological target: SHOX (Homo sapiens, UniProt O15266 103-189)
[3] = biological target: ALX4 (Homo sapiens, UniProt Q9H161 200-286, Q225E)
[4] = biological target: HESX1 (Homo sapiens, UniProt Q9UBX0 95-180)
[5] = biological target: MSX2 (Homo sapiens, UniProt P35548 130-214, R199I)
[6] = biological target: ALX1 (Homo sapiens, UniProt Q15699 118-204, L144V)
[7] = biological target: ALX3 (Homo sapiens, UniProt O95076 139-225, N203Q)
[8] = biological target: SHOX (Homo sapiens, UniProt O15266 103-189, R173C)
[9] = biological target: ALX1 (Homo sapiens, UniProt Q15699 118-204, L144R)
[10] = biological target: ALX3 (Homo sapiens, UniProt O95076 139-225)
[11] = biological target: PROP1 (Homo sapiens, UniProt O75360 56-141)
[12] = biological target: HESX1 (Homo sapiens, UniProt Q9UBX0 95-180, R109Q)
[13] = biological target: PROP1 (Homo sapiens, UniProt O75360 56-141, R99H)
[14] = biological target: ALX3 (Homo sapiens, UniProt O95076 139-225, L168Q)
[15] = biological target: HESX1 (Homo sapiens, UniProt Q9UBX0 95-180, P111T)
[16] = biological target: ALX3 (Homo sapiens, UniProt O95076 139-225, L168V)
[17] = biological target: PROP1 (Homo sapiens, UniProt O75360 56-141, F88S)
[18] = biological target: HESX1 (Homo sapiens, UniProt Q9UBX0 95-180, F115L)
[19] = biological target: ALX1 (Homo sapiens, UniProt Q15699 118-204)
[20] = biological target: ALX3 (Homo sapiens, UniProt O95076 139-225, N203S)
ALX3 (Homo sapiens, UniProt O95076 139-225, N203S), sequence (O95076 139-225 N203S): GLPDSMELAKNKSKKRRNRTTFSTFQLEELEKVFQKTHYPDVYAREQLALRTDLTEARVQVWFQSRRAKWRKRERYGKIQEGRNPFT

HESX1 (Homo sapiens, UniProt Q9UBX0 95-180, R165K), sequence (Q9UBX0 95-180 R165K): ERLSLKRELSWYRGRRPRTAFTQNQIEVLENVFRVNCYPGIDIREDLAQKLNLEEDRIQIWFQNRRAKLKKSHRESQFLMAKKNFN
HESX1 (Homo sapiens, UniProt Q9UBX0 95-180), sequence (Q9UBX0 95-180): as the sequence (Q9UBX0 95-180 R165K) above, with K71R counted along it
SHOX (Homo sapiens, UniProt O15266 103-189, R173C), sequence (O15266 103-189 R173C): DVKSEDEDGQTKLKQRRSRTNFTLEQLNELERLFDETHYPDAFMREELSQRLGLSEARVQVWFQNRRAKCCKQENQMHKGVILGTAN
HESX1 (Homo sapiens, UniProt Q9UBX0 95-180, F115L), sequence (Q9UBX0 95-180 F115L): as the sequence (Q9UBX0 95-180 R165K) above, with F21L, K71R counted along it
HESX1 (Homo sapiens, UniProt Q9UBX0 95-180, R109Q), sequence (Q9UBX0 95-180 R109Q): as the sequence (Q9UBX0 95-180 R165K) above, with R15Q, K71R counted along it
HESX1 (Homo sapiens, UniProt Q9UBX0 95-180, P111T), sequence (Q9UBX0 95-180 P111T): as the sequence (Q9UBX0 95-180 R165K) above, with P17T, K71R counted along it
SHOX (Homo sapiens, UniProt O15266 103-189), sequence (O15266 103-189): as the sequence (O15266 103-189 R173C) above, with C71R counted along it
ALX3 (Homo sapiens, UniProt O95076 139-225, L168V), sequence (O95076 139-225 L168V): as the sequence (O95076 139-225 N203S) above, with L30V, S65N counted along it
ALX1 (Homo sapiens, UniProt Q15699 118-204, L144R), sequence (Q15699 118-204 L144R): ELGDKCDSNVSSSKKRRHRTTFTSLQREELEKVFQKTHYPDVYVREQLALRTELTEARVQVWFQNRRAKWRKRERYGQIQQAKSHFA
ALX3 (Homo sapiens, UniProt O95076 139-225, L168Q), sequence (O95076 139-225 L168Q): as the sequence (O95076 139-225 N203S) above, with L30Q, S65N counted along it
ALX3 (Homo sapiens, UniProt O95076 139-225, N203Q), sequence (O95076 139-225 N203Q): as the sequence (O95076 139-225 N203S) above, with S65Q counted along it
PROP1 (Homo sapiens, UniProt O75360 56-141), sequence (O75360 56-141): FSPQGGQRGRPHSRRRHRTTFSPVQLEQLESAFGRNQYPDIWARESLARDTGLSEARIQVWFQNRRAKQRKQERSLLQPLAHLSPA
PROP1 (Homo sapiens, UniProt O75360 56-141, R99H), sequence (O75360 56-141 R99H): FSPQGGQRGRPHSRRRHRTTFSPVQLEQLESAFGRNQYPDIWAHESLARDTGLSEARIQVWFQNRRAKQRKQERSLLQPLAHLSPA
ALX1 (Homo sapiens, UniProt Q15699 118-204), sequence (Q15699 118-204): as the sequence (Q15699 118-204 L144R) above, with R27L counted along it
ALX3 (Homo sapiens, UniProt O95076 139-225), sequence (O95076 139-225): as the sequence (O95076 139-225 N203S) above, with S65N counted along it
PROP1 (Homo sapiens, UniProt O75360 56-141, F88S), sequence (O75360 56-141 F88S): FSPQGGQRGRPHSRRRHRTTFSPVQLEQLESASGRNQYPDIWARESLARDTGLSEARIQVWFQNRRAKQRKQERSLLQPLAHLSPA
ALX4, sequence (Q9H161 200-286 Q225E): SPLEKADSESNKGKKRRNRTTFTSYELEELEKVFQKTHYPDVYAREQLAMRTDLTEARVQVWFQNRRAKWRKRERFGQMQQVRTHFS
ALX1 (Homo sapiens, UniProt Q15699 118-204, L144V), sequence (Q15699 118-204 L144V): as the sequence (Q15699 118-204 L144R) above, with R27V counted along it
MSX2, sequence (P35548 130-214 R199I): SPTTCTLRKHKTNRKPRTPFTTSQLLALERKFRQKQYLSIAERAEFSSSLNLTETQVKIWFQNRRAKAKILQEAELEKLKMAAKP

Sequence: AATTAGCA
- binding signal [1]: 11.6 upbm affinity estimate (log intensity, higher = more binding, comparable within an allelic series)
- binding signal [2]: 11.6 upbm affinity estimate (log intensity, higher = more binding, comparable within an allelic series)
- binding signal [3]: 12.7 upbm affinity estimate (log intensity, higher = more binding, comparable within an allelic series)
- binding signal [4]: 11.6 upbm affinity estimate (log intensity, higher = more binding, comparable within an allelic series)
- binding signal [5]: 12.2 upbm affinity estimate (log intensity, higher = more binding, comparable within an allelic series)
- binding signal [6]: 11.5 upbm affinity estimate (log intensity, higher = more binding, comparable within an allelic series)
- binding signal [7]: 8.31 upbm affinity estimate (log intensity, higher = more binding, comparable within an allelic series)
- binding signal [8]: 9.43 upbm affinity estimate (log intensity, higher = more binding, comparable within an allelic series)
- binding signal [9]: 11.1 upbm affinity estimate (log intensity, higher = more binding, comparable within an allelic series)
- binding signal [10]: 12.2 upbm affinity estimate (log intensity, higher = more binding, comparable within an allelic series)
- binding signal [11]: 11.1 upbm affinity estimate (log intensity, higher = more binding, comparable within an allelic series)
- binding signal [12]: 8.94 upbm affinity estimate (log intensity, higher = more binding, comparable within an allelic series)
- binding signal [13]: 10.9 upbm affinity estimate (log intensity, higher = more binding, comparable within an allelic series)
- binding signal [14]: 10.3 upbm affinity estimate (log intensity, higher = more binding, comparable within an allelic series)
- binding signal [15]: 10.4 upbm affinity estimate (log intensity, higher = more binding, comparable within an allelic series)
- binding signal [16]: 9.83 upbm affinity estimate (log intensity, higher = more binding, comparable within an allelic series)
- binding signal [17]: 7.78 upbm affinity estimate (log intensity, higher = more binding, comparable within an allelic series)
- binding signal [18]: 7.45 upbm affinity estimate (log intensity, higher = more binding, comparable within an allelic series)
- binding signal [19]: 12.2 upbm affinity estimate (log intensity, higher = more binding, comparable within an allelic series)
- binding signal [20]: 8.36 upbm affinity estimate (log intensity, higher = more binding, comparable within an allelic series)

Sequence: TAATTGAA
- binding signal [1]: 12.9 upbm affinity estimate (log intensity, higher = more binding, comparable within an allelic series)
- binding signal [2]: 12 upbm affinity estimate (log intensity, higher = more binding, comparable within an allelic series)
- binding signal [3]: 13.2 upbm affinity estimate (log intensity, higher = more binding, comparable within an allelic series)
- binding signal [4]: 12.9 upbm affinity estimate (log intensity, higher = more binding, comparable within an allelic series)
- binding signal [5]: 12.5 upbm affinity estimate (log intensity, higher = more binding, comparable within an allelic series)
- binding signal [6]: 11.6 upbm affinity estimate (log intensity, higher = more binding, comparable within an allelic series)
- binding signal [7]: 8.33 upbm affinity estimate (log intensity, higher = more binding, comparable within an allelic series)
- binding signal [8]: 9.58 upbm affinity estimate (log intensity, higher = more binding, comparable within an allelic series)
- binding signal [9]: 11.3 upbm affinity estimate (log intensity, higher = more binding, comparable within an allelic series)
- binding signal [10]: 12.5 upbm affinity estimate (log intensity, higher = more binding, comparable within an allelic series)
- binding signal [11]: 11.5 upbm affinity estimate (log intensity, higher = more binding, comparable within an allelic series)
- binding signal [12]: 9.18 upbm affinity estimate (log intensity, higher = more binding, comparable within an allelic series)
- binding signal [13]: 11.6 upbm affinity estimate (log intensity, higher = more binding, comparable within an allelic series)
- binding signal [14]: 10.6 upbm affinity estimate (log intensity, higher = more binding, comparable within an allelic series)
- binding signal [15]: 11.4 upbm affinity estimate (log intensity, higher = more binding, comparable within an allelic series)
- binding signal [16]: 10 upbm affinity estimate (log intensity, higher = more binding, comparable within an allelic series)
- binding signal [17]: 7.68 upbm affinity estimate (log intensity, higher = more binding, comparable within an allelic series)
- binding signal [18]: 7.71 upbm affinity estimate (log intensity, higher = more binding, comparable within an allelic series)
- binding signal [19]: 12.3 upbm affinity estimate (log intensity, higher = more binding, comparable within an allelic series)
- binding signal [20]: 8.47 upbm affinity estimate (log intensity, higher = more binding, comparable within an allelic series)

Sequence: GGAGCGCA
- binding signal [1]: 6.3 upbm affinity estimate (log intensity, higher = more binding, comparable within an allelic series)
- binding signal [2]: 7.21 upbm affinity estimate (log intensity, higher = more binding, comparable within an allelic series)
- binding signal [4]: 6.37 upbm affinity estimate (log intensity, higher = more binding, comparable within an allelic series)
- binding signal [8]: 7.1 upbm affinity estimate (log intensity, higher = more binding, comparable within an allelic series)
- binding signal [12]: 6.4 upbm affinity estimate (log intensity, higher = more binding, comparable within an allelic series)
- binding signal [15]: 6.31 upbm affinity estimate (log intensity, higher = more binding, comparable within an allelic series)
- binding signal [18]: 6.34 upbm affinity estimate (log intensity, higher = more binding, comparable within an allelic series)

Sequence: GAGGGGGC
- binding signal [1]: 6.47 upbm affinity estimate (log intensity, higher = more binding, comparable within an allelic series)
- binding signal [4]: 6.37 upbm affinity estimate (log intensity, higher = more binding, comparable within an allelic series)
- binding signal [12]: 6.41 upbm affinity estimate (log intensity, higher = more binding, comparable within an allelic series)
- binding signal [15]: 6.44 upbm affinity estimate (log intensity, higher = more binding, comparable within an allelic series)
- binding signal [18]: 6.41 upbm affinity estimate (log intensity, higher = more binding, comparable within an allelic series)

— publication PMC11006913
